According to PubChem BioAssay (Tox21):
Results filed as inconclusive are left out. A call without a number means that no potency is given here. Calls of active or inactive are those of the source. Calls come from the whole dose curve; as a rule, active = well fitted cell-killing curve with a large enough effect in the repeat runs; inconclusive = weak or mixed curves, or effect the other way; inactive = flat fitted curve, though single readings scatter.

Key:
[1] = cAMP Responsive Elements (CRE) small molecule antagonists, cell-based qHTS assay: qHTS cell viability counter screen (AID 2060913); note: nearly all actives have a fitted effect of over 40% in size
Summary of the method: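 CRE-bla HEK293T cells were seeded in assay medium with 10% dialyzed FBS, incubated 18 hrs at 37 C, then exposed to compounds plus 0.25 uM final NKH477 for 3 hrs. Viability was read by CellTiter-Glo luminescence after 30 min, in the same wells.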

[2] = cAMP Responsive Elements (CRE) small molecule agonists, cell-based qHTS assay: qHTS cell viability counter screen (AID 2060914);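 note: viability read after 3 h of compound exposure; nearly all actives have a fitted effect of over 50% in size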
Summary of the method: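 Cytotoxicity counter screen multiplexed with the CRE-bla reporter assay in HEK 293T cells: 3 h compound exposure at 37 °C, followed by CellTiter-Glo luminescence measured in the same wells.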

| Structure (SMILES) | Potency [1] | Potency [2] |
| --- | --- | --- |
| CCOC(=O)CCN(SN(C)C(=O)Oc1cccc2c1OC(C)(C)C2)C(C)C | inactive | inactive |
| Nc1ccccc1C(=O)O | inactive | inactive |
| N#C/C=C/c1ccccc1 | inactive | inactive |
| C=CC(=O)OCCO | inactive | inactive |
| C[C@H](N)C(=O)c1ccccc1 | inactive | inactive |
| CC(C)(Cl)[N+](=O)[O-] | inactive | inactive |
| C[C@]12Cc3cn[nH]c3C[C@@H]1CC[C@@H]1[C@@H]2CC[C@@]2(C)[C@H]1CC[C@]2(C)O | inactive | inactive |
| COC(=O)c1c(C(F)F)nc(C(F)(F)F)c(C2=NCCS2)c1CC(C)C | inactive | inactive |
| N#CC(C#N)=Cc1ccc(O)c(O)c1 | inactive | inactive |
| COc1cccc(C=O)c1 | inactive | inactive |
| Cc1ccc2ccccc2c1 | inactive | inactive |
| ClCC(Cl)CCl | inactive | inactive |
| Cc1ccc2cc(C)ccc2c1 | inactive | inactive |
| CC(C)(C)OO | inactive | inactive |
| CCNCC | inactive | inactive |
| O=C(O)c1ccc(=O)[nH]c1 | inactive | inactive |
| COc1ccc(CO)cc1 | inactive | inactive |
| CCOP(=S)(OCC)Oc1ccc(Cl)cc1Cl | inactive | inactive |
| CCOC(=O)N(C)N=O | inactive | inactive |
| Oc1ccc(Cl)c(Cl)c1 | inactive | inactive |
| CCNc1nc(NC(C)C)nc(SC)n1 | inactive | inactive |
| Cc1cc(C)c(C2=C(OC(=O)CC(C)(C)C)C3(CCCC3)OC2=O)c(C)c1 | inactive | inactive |
| C=CCOC(=O)C(C)(C)OC(=O)c1cc(-n2c(=O)cc(C(F)(F)F)n(C)c2=O)ccc1Cl | inactive | inactive |
